# Results published in PubChem BioAssay (NCATS).
# Several values for one entry are separate records, joined by “and”; a condition that tells them apart may be missing. Identical values can stand only once. Inconclusive results are not listed. Where a call stands in place of a potency, no number is given. Some compounds were tested as several samples or in several runs, with calls that do not always agree. Activity calls are given as the source filed them. Calls come from the whole dose curve; as a rule, active = well fitted curve in the direction sought with a large enough effect; inconclusive = small, poorly fitted or top-dose-only effect, or another doubt; inactive = no such curve, though single readings can be large; an effect the other way counts as inactive or inconclusive. Peptide text beside a SMILES is read from it.
# Biological target: Calcium and integrin-binding protein 1 (Homo sapiens) (UniProt Q99828)
# Sequence (Q99828 whole entry, looked up): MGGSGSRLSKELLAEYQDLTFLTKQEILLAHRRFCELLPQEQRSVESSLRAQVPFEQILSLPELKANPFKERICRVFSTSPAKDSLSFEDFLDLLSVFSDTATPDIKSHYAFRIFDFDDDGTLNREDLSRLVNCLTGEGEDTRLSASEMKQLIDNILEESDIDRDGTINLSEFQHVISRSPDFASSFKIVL
# Assay: Primary qHTS for Identification of Calcium Integrin Binding Protein 1 (CIB1) Competitor (AID 1508620)
# Details: CIB1-GST / FITC-alphaIIb peptide fluorescence polarization; series mostly up to 57.7 µM
# Summary of the method: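 Fluorescence polarization competition: CIB1-GST (1 uM final) preincubated with compound 15 min at room temperature, then FITC-labeled alphaIIb peptide (100 nM final) added for another 15 min. Polarization read at Ex 480/Em 540.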
# Potency is the fitted concentration of half-maximal effect.
row,SMILES,Potency
1,CCCOc1ccc2nc(NC(=O)OC)[nH]c2c1,inactive
2,CC1=C(C(=O)O)N2C(=O)[C@@H](NC(=O)[C@H](N)C3=CCC=CC3)[C@H]2SC1,inactive
3,Nc1ccc(S(N)(=O)=O)cc1,inactive
4,C=CCc1cc(OC)c(O)c(C(=O)NCCO)c1,inactive
5,Cc1nc2n(c(=O)c1CCN1CCC(c3noc4cc(F)ccc34)CC1)CCCC2,inactive
6,CC(C)Oc1ccc2c(=O)c(-c3ccccc3)coc2c1,inactive
7,O=C(OC1C[C@H]2CC[C@@H](C1)[N+]21CCCC1)C(O)(c1ccccc1)c1ccccc1 (stereo partly drawn),inactive
8,Nc1ncn([C@H]2C[C@H](O)[C@@H](CO)O2)c(=O)n1,inactive
9,Nc1cc(C(Cl)=C(Cl)Cl)c(S(N)(=O)=O)cc1S(N)(=O)=O,inactive
10,O=C(O)CCNC(=O)c1ccc(N=Nc2ccc(O)c(C(=O)O)c2)cc1,inactive
11,COCCCN1CCC(NC(=O)c2cc(Cl)c(N)c3c2OCC3)CC1,inactive
12,CC(C)[C@H](N)C(=O)OCCOCn1cnc2c(=O)[nH]c(N)nc21,inactive
13,CCCCC(CC)COC(=O)C(C#N)=C(c1ccccc1)c1ccccc1 (stereo not drawn),inactive
14,S=c1nc[nH]c2nc[nH]c12,inactive
15,COc1cc(Nc2c(C#N)cnc3cc(OCCCN4CCN(C)CC4)c(OC)cc23)c(Cl)cc1Cl,inactive
16,Oc1ccc(OCc2ccccc2)cc1,inactive
17,COc1cc2c(N3CCN(C(=O)Nc4ccc(OC(C)C)cc4)CC3)ncnc2cc1OCCCN1CCCCC1,inactive
18,COc1cc(OC)c(C(=O)CCCN2CCCC2)c(OC)c1,inactive
19,CCc1nc(N)nc(N)c1-c1ccc(Cl)cc1,inactive
20,CC(C)c1ccc2oc3nc(N)c(C(=O)O)cc3c(=O)c2c1,inactive

row,SMILES,Potency
1,COC(=O)[C@H](Cc1ccccc1)NC(=O)[C@@H](N)CC(=O)O (H-Asp-Phe-OMe),inactive
2,N=C(N)c1ccc2cc(OC(=O)c3ccc(N=C(N)N)cc3)ccc2c1,inactive
3,Clc1ccc(C(Cn2ccnc2)OCc2ccc(Sc3ccccc3)cc2)c(Cl)c1 (stereo not drawn),inactive
4,Cc1cc2cc3c(C)cc(=O)oc3c(C)c2o1,inactive
5,CC(S)C(=O)NCC(=O)O (stereo not drawn),inactive
6,Cc1ccc(C)c(OCCCC(C)(C)C(=O)O)c1,inactive
7,CN1C(C(=O)Nc2ccccn2)=C(O)c2sccc2S1(=O)=O,inactive
8,Cc1ncc([N+](=O)[O-])n1CC(C)O (stereo not drawn),inactive
9,Cc1nccn1CC1CCc2c(c3ccccc3n2C)C1=O (stereo not drawn),inactive
10,NC(=O)Cc1cccc(C(=O)c2ccccc2)c1N,inactive
11,O=C(NC(Cc1cc(=O)[nH]c2ccccc12)C(=O)O)c1ccc(Cl)cc1 (stereo not drawn),inactive
12,CN(c1nccc(=O)[nH]1)C1CCN(c2nc3ccccc3n2Cc2ccc(F)cc2)CC1,inactive
13,N[C@@H](Cc1cc(I)c(Oc2cc(I)c(O)c(I)c2)c(I)c1)C(=O)O,inactive
14,N=C(N=C(N)N)N1CCOCC1,inactive
15,CN(C)C(=O)COC(=O)Cc1ccc(OC(=O)c2ccc(N=C(N)N)cc2)cc1,inactive
16,COCCCOc1ccnc(CS(=O)c2nc3ccccc3[nH]2)c1C (stereo not drawn),39.8 µM (active) and inactive
17,Cc1cc(=O)oc2cc(O)ccc12,inactive
18,O=C(O)c1cccnc1Nc1cccc(C(F)(F)F)c1,inactive
19,CCC[C@@H]1C[C@@H](C(=O)N[C@@H]([C@H]2O[C@H](SC)[C@H](O)[C@@H](O)[C@H]2O)[C@@H](C)O)N(C)C1,inactive

# Tested on: not listed separately
# Assay: Primary qHTS for small molecule stabilizers of the endoplasmic reticulum resident proteome: Secreted ER Calcium Modulated Protein (SERCaMP) assay (AID 1508630)
# Details: SH-SY5Y GLuc-SERCaMP (Gaussia luciferase released on ER calcium loss) secretion, thapsigargin, luminescence; series mostly up to 38.4 µM
# Summary of the method: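 GLuc-SERCaMP-expressing SH-SY5Y cells, pretreated 16 h with compound, are challenged with thapsigargin to empty ER calcium stores; after 4 h, coelenterazine is added directly to the medium and luminescence is imaged.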
row,SMILES,Potency
1,CCCOc1ccc2nc(NC(=O)OC)[nH]c2c1,inactive
2,CC1=C(C(=O)O)N2C(=O)[C@@H](NC(=O)[C@H](N)C3=CCC=CC3)[C@H]2SC1,inactive
3,Nc1ccc(S(N)(=O)=O)cc1,inactive
4,C=CCc1cc(OC)c(O)c(C(=O)NCCO)c1,inactive
5,Cc1nc2n(c(=O)c1CCN1CCC(c3noc4cc(F)ccc34)CC1)CCCC2,inactive
6,CC(C)Oc1ccc2c(=O)c(-c3ccccc3)coc2c1,inactive
7,O=C(OC1C[C@H]2CC[C@@H](C1)[N+]21CCCC1)C(O)(c1ccccc1)c1ccccc1 (stereo partly drawn),inactive
8,Nc1ncn([C@H]2C[C@H](O)[C@@H](CO)O2)c(=O)n1,inactive
9,Nc1cc(C(Cl)=C(Cl)Cl)c(S(N)(=O)=O)cc1S(N)(=O)=O,inactive
10,O=C(O)CCNC(=O)c1ccc(N=Nc2ccc(O)c(C(=O)O)c2)cc1,inactive
11,COCCCN1CCC(NC(=O)c2cc(Cl)c(N)c3c2OCC3)CC1,inactive
12,CC(C)[C@H](N)C(=O)OCCOCn1cnc2c(=O)[nH]c(N)nc21,inactive
13,CCCCC(CC)COC(=O)C(C#N)=C(c1ccccc1)c1ccccc1 (stereo not drawn),inactive
14,S=c1nc[nH]c2nc[nH]c12,inactive
15,COc1cc(Nc2c(C#N)cnc3cc(OCCCN4CCN(C)CC4)c(OC)cc23)c(Cl)cc1Cl,inactive
16,Oc1ccc(OCc2ccccc2)cc1,inactive
17,COc1cc2c(N3CCN(C(=O)Nc4ccc(OC(C)C)cc4)CC3)ncnc2cc1OCCCN1CCCCC1,inactive
18,COc1cc(OC)c(C(=O)CCCN2CCCC2)c(OC)c1,inactive
19,CCc1nc(N)nc(N)c1-c1ccc(Cl)cc1,inactive
20,CC(C)c1ccc2oc3nc(N)c(C(=O)O)cc3c(=O)c2c1,inactive

row,SMILES,Potency
1,COC(=O)[C@H](Cc1ccccc1)NC(=O)[C@@H](N)CC(=O)O (H-Asp-Phe-OMe),inactive
2,N=C(N)c1ccc2cc(OC(=O)c3ccc(N=C(N)N)cc3)ccc2c1,inactive
3,Clc1ccc(C(Cn2ccnc2)OCc2ccc(Sc3ccccc3)cc2)c(Cl)c1 (stereo not drawn),inactive
4,Cc1cc2cc3c(C)cc(=O)oc3c(C)c2o1,inactive
5,CC(S)C(=O)NCC(=O)O (stereo not drawn),inactive
6,Cc1ccc(C)c(OCCCC(C)(C)C(=O)O)c1,inactive
7,CN1C(C(=O)Nc2ccccn2)=C(O)c2sccc2S1(=O)=O,inactive
8,Cc1ncc([N+](=O)[O-])n1CC(C)O (stereo not drawn),inactive
9,Cc1nccn1CC1CCc2c(c3ccccc3n2C)C1=O (stereo not drawn),inactive
10,NC(=O)Cc1cccc(C(=O)c2ccccc2)c1N,inactive
11,O=C(NC(Cc1cc(=O)[nH]c2ccccc12)C(=O)O)c1ccc(Cl)cc1 (stereo not drawn),inactive
12,CN(c1nccc(=O)[nH]1)C1CCN(c2nc3ccccc3n2Cc2ccc(F)cc2)CC1,inactive
13,N[C@@H](Cc1cc(I)c(Oc2cc(I)c(O)c(I)c2)c(I)c1)C(=O)O,inactive and 749 nM (active)
14,N=C(N=C(N)N)N1CCOCC1,inactive
15,CN(C)C(=O)COC(=O)Cc1ccc(OC(=O)c2ccc(N=C(N)N)cc2)cc1,inactive
16,COCCCOc1ccnc(CS(=O)c2nc3ccccc3[nH]2)c1C (stereo not drawn),inactive
17,Cc1cc(=O)oc2cc(O)ccc12,inactive
18,O=C(O)c1cccnc1Nc1cccc(C(F)(F)F)c1,inactive
19,CCC[C@@H]1C[C@@H](C(=O)N[C@@H]([C@H]2O[C@H](SC)[C@H](O)[C@@H](O)[C@H]2O)[C@@H](C)O)N(C)C1,inactive
